High-throughput results deposited in PubChem BioAssay by NMMLSC.
This is a sample that favours compounds with a hit; in the whole collection about 1.9% have one here.
Autofluor Jurkat – compound fluoresces in Jurkat cells, VLA-4 screen interference; compound autofluorescence, flow cytometry; hits give high values; 1 = vehicle-only cell background; fluorescence ratio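 (tested at 10 µM compound in the well)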; hit rate 0.61% among 24,000; AID 576;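 active = fluorescence ratio above 2.44, which is 1 plus 3 SD of all ratios; inconclusive = signal too bright to measure linearly, ratio around 10 or more; inactive = fluorescence ratio below 2.44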;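 also: green fluorescence of cells measured with 488 nm excitation and 530 nm emission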
FPR binder – binds the human formylpeptide receptor FPR; P21462; FPR-expressing cells, fluorescent ligand binding, flow cytometry; inhibition, % (test concentration not listed); hit rate 0.74% among 24,000;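 also: 0% = buffer wells and 100% = receptor blocker peptide wells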
Target sequence (P21462 whole entry, looked up): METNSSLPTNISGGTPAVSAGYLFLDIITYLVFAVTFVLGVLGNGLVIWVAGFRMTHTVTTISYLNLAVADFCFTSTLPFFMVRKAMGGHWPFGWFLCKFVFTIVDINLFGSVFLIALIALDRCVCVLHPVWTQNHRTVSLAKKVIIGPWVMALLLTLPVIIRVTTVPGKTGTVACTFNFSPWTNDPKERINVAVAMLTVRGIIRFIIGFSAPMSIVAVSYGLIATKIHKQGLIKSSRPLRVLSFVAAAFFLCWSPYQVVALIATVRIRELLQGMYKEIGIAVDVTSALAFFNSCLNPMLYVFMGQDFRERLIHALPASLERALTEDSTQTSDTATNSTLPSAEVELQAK
VLA-4 antagonist – inhibition of LDV-FITC ligand binding to human VLA-4 integrin; P13612; Jurkat cells, LDV-FITC binding with Mn2+, flow cytometry; 100% = Mn2+-driven binding gain fully reversed; inhibition, % at 10 µM (by protocol); hit rate 0.2% among 24,000;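 active = inhibition above 50%; inconclusive = compound itself fluorescent, judged against control cell fluorescence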;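 also: 0% = Mn2+ stimulated cells lacking compound and 100% = ligand binding without Mn2+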
FPRL1 ligand – binds the human formylpeptide receptor-like-1 FPRL1. hit rate 0.3% among 24,000. AID 441. P25090. inhibition, % (concentration not given with the values). FPRL1-expressing cells, fluorescent ligand binding inhibition, flow cytometry;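 also: 0% = buffer alone and 100% = receptor blocker peptide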
Target sequence (P25090 whole entry, looked up): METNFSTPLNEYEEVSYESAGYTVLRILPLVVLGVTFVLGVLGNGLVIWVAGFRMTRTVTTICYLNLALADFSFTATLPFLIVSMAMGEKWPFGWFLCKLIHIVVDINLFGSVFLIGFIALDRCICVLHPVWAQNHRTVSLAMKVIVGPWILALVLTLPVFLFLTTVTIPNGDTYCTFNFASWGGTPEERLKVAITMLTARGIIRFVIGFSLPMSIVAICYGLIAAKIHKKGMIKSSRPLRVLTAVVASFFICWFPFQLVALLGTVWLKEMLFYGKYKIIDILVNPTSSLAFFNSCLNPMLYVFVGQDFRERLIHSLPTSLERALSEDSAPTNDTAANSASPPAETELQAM
VLA-4 allo ag – allosterically activates the human VLA-4 integrin | P13612 | Jurkat cells, LDV-FITC binding, flow cytometry | activation, % at 10 µM (by protocol) | 24,000 tested, under 10 active | AID 528;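 active = fluorescent ligand binding to cells raised by more than 40% of the manganese-induced maximum; inconclusive = compound's own fluorescence above 85% of the ligand control signal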;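 also: 0% = ligand binding without compound and 100% = manganese-stimulated maximal binding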
Proteasome disasm – blocks ATP-dependent breakdown of the yeast 26S proteasome; anti-FLAG beads, GFP-proteasome disassembly, flow cytometry; inhibition of disassembly, % (no concentration beside the values); hit rate 0.2% among 24,000; AID 751;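 active = inhibition of disassembly above about 33%, limit read from the data; inconclusive = likely self-fluorescent, control bead median signal at least 40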;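 also: plate controls were ATP control with full disassembly for no effect and ATP-gamma-S intact proteasomes for full effect; higher percent means more bead fluorescence retained so stronger block of disassembly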
* hit, by the source's call. Rule as the data show it, unless noted: active = inhibition above about 30%; inconclusive = no clear call, values can overlap the other calls; inactive = below that.

What do the screens show for `CC(O)C(=O)NCCOCCOCCNC(=O)C(C)O` (stereo unspecified)?
Autofluor Jurkat: 0.96; FPR binder: 6.4; VLA-4 antagonist: -10.0; FPRL1 ligand: 3.0; VLA-4 allo ag: 1.0; Proteasome disasm: -0.4

Results for CCCCNC(=O)C(C#N)c1nc2ccccc2nc1N1CCCC1 (stereo unspecified) ?
Autofluor Jurkat: 2.5*; FPR binder: -13.4; VLA-4 antagonist: inconclusive; FPRL1 ligand: -5.4; VLA-4 allo ag: inconclusive; Proteasome disasm: 2.2

Results for COCc1nnc(NC(=O)c2ccc(S(=O)(=O)N3CCCCCC3)cc2)o1 ?
Autofluor Jurkat: 2.46*; FPR binder: -2.3; VLA-4 antagonist: inconclusive; FPRL1 ligand: 0.8; VLA-4 allo ag: inconclusive; Proteasome disasm: -4.1

How did COc1ccc2c(=O)c(-c3ccccc3C)c(C)oc2c1 do in these assays?
FPR binder: -5.9; FPRL1 ligand: -4.4

How did CCCn1cnc2c(cnn2-c2ccc(F)cc2)c1=O do in these assays?
Autofluor Jurkat: 1.04; FPR binder: -0.1; VLA-4 antagonist: -17.0; FPRL1 ligand: -1.6; VLA-4 allo ag: 0.5; Proteasome disasm: 0.7

Results for COc1ccc(-c2nnc(Nc3nc4c(OC)cccc4s3)o2)cc1 ?
Autofluor Jurkat: 1.1; FPR binder: 51.6*; VLA-4 antagonist: 65.5*; FPRL1 ligand: 2.6; VLA-4 allo ag: 1.0; Proteasome disasm: -0.8

Results for O=C(C1=C(O)C(=O)N(CCCN2CCOCC2)C1c1ccccn1)c1cccs1 (stereo unspecified) ?
FPR binder: -2.2; FPRL1 ligand: -6.9

How did Cc1nc(C)c(C(=O)C2=C(O)C(=O)N(CCCn3ccnc3)C2c2ccc(Cl)cc2)s1 (stereo unspecified) do in these assays?
FPR binder: 38.3*; FPRL1 ligand: 23.7

Results for COc1ccc(N(CC(=O)NCc2cccs2)S(=O)(=O)c2c(C)n[nH]c2C)cc1 ?
Autofluor Jurkat: 0.93; FPR binder: 2.3; VLA-4 antagonist: 8.0; FPRL1 ligand: -3.9; VLA-4 allo ag: -1.0; Proteasome disasm: -1.5

How did COc1ccc(CN(C(=O)c2ccccc2OC)C2CCS(=O)(=O)C2)cc1 (stereo unspecified) do in these assays?
Autofluor Jurkat: 1.02; FPR binder: 51.4*; VLA-4 antagonist: -28.5; FPRL1 ligand: 50.6*; VLA-4 allo ag: -2.0; Proteasome disasm: -1.4

Results for Cc1cccc(CSC2=NCCN2C(=O)c2ccc(Br)o2)c1 ?
Autofluor Jurkat: 1.06; FPR binder: -1.9; VLA-4 antagonist: 33.0; FPRL1 ligand: -2.8; VLA-4 allo ag: -6.0; Proteasome disasm: 0.1

How did Cn1c2ccccc2c2c(C(=O)N3CCN(c4ccccn4)CC3)cn(C3CCCC3)c(=O)c21 do in these assays?
Autofluor Jurkat: 1.06; FPR binder: 3.7; VLA-4 antagonist: 28.0; FPRL1 ligand: 2.8; VLA-4 allo ag: -5.0; Proteasome disasm: -0.5

What do the screens show for `COCCCN1C(=O)C(O)=C(C(=O)c2ccco2)C1c1ccccc1` (stereo unspecified)?
FPR binder: 42.9*; FPRL1 ligand: 0.6

How did Clc1ccc(SCCn2ccnc2)cc1 do in these assays?
Autofluor Jurkat: 1.01; FPR binder: -5.2; VLA-4 antagonist: -15.0; FPRL1 ligand: 13.2; VLA-4 allo ag: -2.0; Proteasome disasm: 1.4

What do the screens show for `CC(=O)N1c2ccc(S(=O)(=O)CCC(=O)O)cc2CC1C` (stereo unspecified)?
Autofluor Jurkat: 1.06; FPR binder: 6.4; VLA-4 antagonist: 61.0*; FPRL1 ligand: -1.4; VLA-4 allo ag: -3.0; Proteasome disasm: -0.9

What do the screens show for `Cc1oc2cc(OCC(=O)O)ccc2c(=O)c1Oc1ccccc1`?
Autofluor Jurkat: 1.09; FPR binder: -2.6; VLA-4 antagonist: inconclusive; FPRL1 ligand: -8.6; VLA-4 allo ag: inconclusive; Proteasome disasm: 2.2

How did COc1cccc(N2C(=O)C3ON(c4ccccc4)C(c4cccs4)C3C2=O)c1 (stereo unspecified) do in these assays?
Autofluor Jurkat: 1.35; FPR binder: 39.0*; VLA-4 antagonist: inconclusive; FPRL1 ligand: -3.1; VLA-4 allo ag: inconclusive; Proteasome disasm: 1.6

What do the screens show for `CCN(C(=O)CCc1nc(-c2ccccc2F)no1)c1cc(OC)ccc1OC`?
Autofluor Jurkat: 1.26; FPR binder: -1.5; VLA-4 antagonist: 3.0; FPRL1 ligand: -6.5; VLA-4 allo ag: -2.0; Proteasome disasm: -3.1

What do the screens show for `CCOc1cc(C2C(C(=O)c3ccco3)=C(O)C(=O)N2CCc2ccccc2)ccc1O` (stereo unspecified)?
FPR binder: 86.0*; FPRL1 ligand: -3.6

How did Cc1cc(O)c(NC(=O)c2ccc(Br)o2)cc1C do in these assays?
Autofluor Jurkat: 1.28; FPR binder: -0.4; VLA-4 antagonist: 4.5; FPRL1 ligand: 2.9; VLA-4 allo ag: -3.0; Proteasome disasm: 1.4

What do the screens show for `O=S(=O)(c1cnc[nH]1)N1CCc2ccccc21`?
Autofluor Jurkat: 3.08*; FPR binder: inconclusive; VLA-4 antagonist: inconclusive; FPRL1 ligand: 32.6*; VLA-4 allo ag: inconclusive; Proteasome disasm: 2.5

Results for COc1ccc(CNC(=O)c2onc(C)c2Cl)cc1 ?
Autofluor Jurkat: 1.07; FPR binder: -6.3; VLA-4 antagonist: inconclusive; FPRL1 ligand: 0.3; VLA-4 allo ag: inconclusive; Proteasome disasm: 124.2*

Results for COc1ccccc1Oc1c(C)oc2cc(OC(=O)c3ccco3)ccc2c1=O ?
FPR binder: 92.8*; FPRL1 ligand: 0.5

Results for O=C(Nc1ccccc1)C1=C(O)CC(c2ccoc2)CC1=Nc1ccccc1 (stereo unspecified) ?
Autofluor Jurkat: 1.85; FPR binder: -1.1; VLA-4 antagonist: inconclusive; FPRL1 ligand: -6.9; VLA-4 allo ag: inconclusive; Proteasome disasm: 3.8

What do the screens show for `Cc1ccc(C2C(C(=O)c3sc(C)nc3C)=C(O)C(=O)N2CCN2CCOCC2)o1` (stereo unspecified)?
FPR binder: 35.3*; FPRL1 ligand: 25.6

What do the screens show for `CCOC(=O)c1cc(NC(=O)C2C3CCC(O3)C2C(=O)O)cc(C(=O)OCC)c1` (stereo unspecified)?
FPR binder: 1.5; FPRL1 ligand: 15.4

How did Oc1cc(NCc2cccnc2)ccc1-c1nc2ccccc2o1 do in these assays?
Autofluor Jurkat: 2.97*; FPR binder: -12.8; VLA-4 antagonist: inconclusive; FPRL1 ligand: -12.0; VLA-4 allo ag: inconclusive; Proteasome disasm: -3.6

Results for O=C(Cn1cnc2c(cnn2-c2ccc(F)cc2)c1=O)OCc1ccccc1 ?
Autofluor Jurkat: 1.06; FPR binder: 39.5*; VLA-4 antagonist: -4.5; FPRL1 ligand: 54.3*; VLA-4 allo ag: -0.2; Proteasome disasm: -0.7

How did CC(C)Oc1ccc(C2C(C(=O)c3ccco3)=C(O)C(=O)N2Cc2cccnc2)cc1 (stereo unspecified) do in these assays?
FPR binder: 16.5; FPRL1 ligand: -2.2
